Measured values taken from ChEMBL document CHEMBL3988442, “University of Dundee, Small-Polar-MMV Screening Library” (2021).
For some of these results: Results with a measured potency or affinity are listed apart.

How the values were obtained:
Design in all cases: scale not given: direction of the effect not stated beside the values
[1] = biological target: Protein translocase subunit SecA (Escherichia coli (strain K12)) (UniProt P10408); assay: Assay to Identify E. coli SecA ATPase Inhibitors; type: functional; conditions: 30 µM
Protein translocase subunit SecA (Escherichia coli (strain K12)), sequence (P10408 whole entry): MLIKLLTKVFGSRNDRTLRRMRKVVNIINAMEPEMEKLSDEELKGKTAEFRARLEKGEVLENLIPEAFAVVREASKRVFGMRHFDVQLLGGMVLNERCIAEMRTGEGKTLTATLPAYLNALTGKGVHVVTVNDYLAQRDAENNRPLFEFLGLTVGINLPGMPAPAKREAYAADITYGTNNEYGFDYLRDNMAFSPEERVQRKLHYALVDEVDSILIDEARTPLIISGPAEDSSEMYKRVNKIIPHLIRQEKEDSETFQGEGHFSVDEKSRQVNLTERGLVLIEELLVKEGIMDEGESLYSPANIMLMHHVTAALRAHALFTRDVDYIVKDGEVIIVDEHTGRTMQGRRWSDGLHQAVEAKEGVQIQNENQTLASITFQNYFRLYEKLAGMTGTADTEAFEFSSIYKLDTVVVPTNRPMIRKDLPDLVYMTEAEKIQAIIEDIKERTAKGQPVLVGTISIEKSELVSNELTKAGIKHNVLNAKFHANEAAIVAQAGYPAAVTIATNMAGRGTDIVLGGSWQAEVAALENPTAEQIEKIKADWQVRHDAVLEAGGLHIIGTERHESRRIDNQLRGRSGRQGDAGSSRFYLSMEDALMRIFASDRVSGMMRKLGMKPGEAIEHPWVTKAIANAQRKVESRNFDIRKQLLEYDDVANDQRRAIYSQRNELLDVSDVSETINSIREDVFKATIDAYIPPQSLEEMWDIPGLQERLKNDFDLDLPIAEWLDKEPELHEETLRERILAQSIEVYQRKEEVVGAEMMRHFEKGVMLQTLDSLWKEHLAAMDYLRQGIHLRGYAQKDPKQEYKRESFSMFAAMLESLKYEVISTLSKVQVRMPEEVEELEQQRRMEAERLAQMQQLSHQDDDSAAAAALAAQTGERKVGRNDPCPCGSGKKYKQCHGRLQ

[2] = biological target: T1, Ubiquitin-activating enzyme e1, putative (Leishmania donovani (strain BPK282A1)) (UniProt E9BSI1); assay: Leishmania donovani Ubiquitin Activating Enzyme (LdE1); type: functional; conditions: 30 µM
T1 sequence (whole entry): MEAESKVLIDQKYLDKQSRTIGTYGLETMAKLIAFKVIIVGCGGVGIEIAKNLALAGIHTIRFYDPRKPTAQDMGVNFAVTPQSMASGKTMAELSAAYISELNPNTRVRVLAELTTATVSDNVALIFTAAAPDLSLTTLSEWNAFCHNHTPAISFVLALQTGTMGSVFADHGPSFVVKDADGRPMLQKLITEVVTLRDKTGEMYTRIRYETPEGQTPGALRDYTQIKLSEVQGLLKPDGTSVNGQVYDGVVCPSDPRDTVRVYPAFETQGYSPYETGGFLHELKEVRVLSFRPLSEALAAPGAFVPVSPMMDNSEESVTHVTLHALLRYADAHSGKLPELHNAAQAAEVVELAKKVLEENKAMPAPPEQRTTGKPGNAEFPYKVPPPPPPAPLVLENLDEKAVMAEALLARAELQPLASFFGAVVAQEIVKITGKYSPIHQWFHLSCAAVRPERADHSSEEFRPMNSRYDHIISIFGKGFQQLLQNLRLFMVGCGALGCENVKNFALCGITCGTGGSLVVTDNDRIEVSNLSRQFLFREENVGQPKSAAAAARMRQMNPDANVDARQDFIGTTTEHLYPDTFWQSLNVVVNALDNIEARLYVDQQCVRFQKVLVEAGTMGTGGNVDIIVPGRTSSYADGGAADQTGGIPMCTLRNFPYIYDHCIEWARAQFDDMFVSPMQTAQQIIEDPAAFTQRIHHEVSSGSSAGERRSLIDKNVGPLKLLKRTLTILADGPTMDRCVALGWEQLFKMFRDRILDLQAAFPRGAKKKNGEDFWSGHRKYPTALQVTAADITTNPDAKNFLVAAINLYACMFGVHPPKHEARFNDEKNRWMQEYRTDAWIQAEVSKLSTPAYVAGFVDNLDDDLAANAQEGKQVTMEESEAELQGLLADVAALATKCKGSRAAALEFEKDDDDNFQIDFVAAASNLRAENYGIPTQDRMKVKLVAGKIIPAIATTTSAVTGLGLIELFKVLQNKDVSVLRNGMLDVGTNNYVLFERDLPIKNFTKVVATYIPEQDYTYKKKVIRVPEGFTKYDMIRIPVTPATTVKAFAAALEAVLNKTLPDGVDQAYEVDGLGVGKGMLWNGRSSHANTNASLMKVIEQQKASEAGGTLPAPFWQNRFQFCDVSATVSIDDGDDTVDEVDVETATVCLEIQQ

[3] = biological target: AMP-activated protein kinase, AMPK (Homo sapiens) (UniProt P54646+O43741+P54619+Q9UGJ0+Q9Y478+Q13131+Q9UGI9); assay: AMP-dependent Kinase enzyme assay. An in vitro enzyme assay that detects ADP turnover that is directly proportional to AMPK activity. This uses naive AMPK that is activated during the assay with MK-8722; type: functional; conditions: 30 µM
[4] = biological target: Sialic acid-binding Ig-like lectin 9 (Homo sapiens) (UniProt Q9Y336); assay: Hs-Siglec9 ALPHAscreen SOP 20170721; conditions: 10 µM
Sialic acid-binding Ig-like lectin 9 (Homo sapiens), sequence (Q9Y336 whole entry): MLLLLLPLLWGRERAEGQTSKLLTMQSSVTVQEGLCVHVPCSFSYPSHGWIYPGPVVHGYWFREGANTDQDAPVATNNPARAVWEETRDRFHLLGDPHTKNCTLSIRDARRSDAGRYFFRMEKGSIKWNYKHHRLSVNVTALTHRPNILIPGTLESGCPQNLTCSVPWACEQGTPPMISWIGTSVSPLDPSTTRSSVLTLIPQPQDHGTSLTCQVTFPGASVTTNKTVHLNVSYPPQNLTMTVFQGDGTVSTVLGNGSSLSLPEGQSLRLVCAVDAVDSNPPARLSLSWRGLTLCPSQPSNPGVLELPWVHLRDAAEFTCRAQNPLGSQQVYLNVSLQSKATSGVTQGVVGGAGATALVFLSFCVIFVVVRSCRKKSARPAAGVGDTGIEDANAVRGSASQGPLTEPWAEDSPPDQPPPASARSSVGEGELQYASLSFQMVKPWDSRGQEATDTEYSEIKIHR

Trypanosoma cruzi = assay: Trypanosoma cruzi phosphomannomutase and mannose-1-phosphate guanylyltransferase assay; type: functional; conditions: 10 µM
[5] = biological target: T2, Arginase-2, mitochondrial (Homo sapiens) (UniProt P78540); assay: in vitro enzyme assay to detect the production of urea directly proportional to the activity of Arginase II; type: functional; conditions: 33.3 µM; also: in the data most compounds retested in dose-response had high values
T2 sequence (whole entry): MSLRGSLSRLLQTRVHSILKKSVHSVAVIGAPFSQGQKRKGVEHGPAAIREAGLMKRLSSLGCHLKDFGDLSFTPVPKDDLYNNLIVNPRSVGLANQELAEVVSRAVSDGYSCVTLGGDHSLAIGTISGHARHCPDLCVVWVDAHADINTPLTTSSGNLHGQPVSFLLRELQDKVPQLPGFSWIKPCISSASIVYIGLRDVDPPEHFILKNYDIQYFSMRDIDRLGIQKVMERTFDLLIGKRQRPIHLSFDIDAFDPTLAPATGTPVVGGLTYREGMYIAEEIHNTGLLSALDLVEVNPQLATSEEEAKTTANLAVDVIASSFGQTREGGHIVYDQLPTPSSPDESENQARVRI

[6] = biological target: T3, Proteasome subunit beta (Trypanosoma cruzi) (UniProt O96673); assay: Trypanosoma cruzi proteasome chymotrypsin-like activity (TcProtChymo) assay.; also: in the data most compounds retested in dose-response had high values; type: functional; conditions: 9.37 µM
T3 sequence (whole entry): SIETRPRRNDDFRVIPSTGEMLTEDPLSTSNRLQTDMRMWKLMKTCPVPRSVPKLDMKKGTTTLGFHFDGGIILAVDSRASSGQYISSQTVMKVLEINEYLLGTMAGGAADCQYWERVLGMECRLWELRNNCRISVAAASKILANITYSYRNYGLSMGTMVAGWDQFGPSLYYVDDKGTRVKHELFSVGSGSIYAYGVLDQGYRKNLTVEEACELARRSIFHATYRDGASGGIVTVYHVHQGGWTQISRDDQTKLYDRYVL

Homo sapiens = species: Homo sapiens; assay: To identify inhibition of the IFN signalling (Jak-Stat) pathway via expression of an eGFP reporter gene under the control of an IFN-stimulated response element (ISRE) containing MxA promoter.; type: functional; conditions: 30 µM
[7] = biological target: T4, Tyrosyl-tRNA synthetase, putative (Trypanosoma cruzi (strain CL Brener)) (UniProt Q4DSP6); assay: Trypanosoma cruzi tyrosyl tRNA synthetase (TcYRS) _High Tyrosine SOP; type: functional; conditions: 30 µM; also: in the data most compounds retested in dose-response had high values
T4 sequence (whole entry): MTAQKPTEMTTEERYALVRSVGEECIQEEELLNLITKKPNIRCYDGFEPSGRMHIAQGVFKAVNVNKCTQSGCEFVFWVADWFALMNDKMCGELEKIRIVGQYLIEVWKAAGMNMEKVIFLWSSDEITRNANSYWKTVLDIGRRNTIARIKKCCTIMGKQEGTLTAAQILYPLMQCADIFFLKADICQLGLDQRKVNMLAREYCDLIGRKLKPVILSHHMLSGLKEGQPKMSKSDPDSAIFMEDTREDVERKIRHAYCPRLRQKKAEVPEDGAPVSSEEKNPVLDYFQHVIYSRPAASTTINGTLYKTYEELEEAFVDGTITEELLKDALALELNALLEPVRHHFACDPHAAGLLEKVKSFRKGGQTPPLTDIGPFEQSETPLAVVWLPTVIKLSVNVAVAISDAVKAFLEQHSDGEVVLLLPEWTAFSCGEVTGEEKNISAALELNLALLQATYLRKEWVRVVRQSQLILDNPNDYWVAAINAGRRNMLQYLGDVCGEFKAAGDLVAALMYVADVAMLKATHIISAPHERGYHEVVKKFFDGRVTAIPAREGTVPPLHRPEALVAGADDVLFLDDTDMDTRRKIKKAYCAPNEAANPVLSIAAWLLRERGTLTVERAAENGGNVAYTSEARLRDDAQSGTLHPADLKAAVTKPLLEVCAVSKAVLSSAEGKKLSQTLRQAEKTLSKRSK

[8] = biological target: T4, Tyrosyl-tRNA synthetase, putative (Trypanosoma cruzi (strain CL Brener)); assay: Trypanosoma cruzi tyrosyl tRNA synthetase (TcYRS) SOP; type: functional; conditions: 30 µM
[9] = biological target: Chromo domain-containing protein 1 (Saccharomyces cerevisiae (strain ATCC 204508 / S288c) (Baker's yeast)) (UniProt P32657); assay: ScCHD-1 Enzyme Inhibition Assay; type: functional; conditions: 30 µM; also: in the data most compounds retested in dose-response had high values
Chromo domain-containing protein 1 (Saccharomyces cerevisiae (strain ATCC 204508 / S288c) (Baker's yeast)), sequence (P32657 whole entry, the tested form may be a part): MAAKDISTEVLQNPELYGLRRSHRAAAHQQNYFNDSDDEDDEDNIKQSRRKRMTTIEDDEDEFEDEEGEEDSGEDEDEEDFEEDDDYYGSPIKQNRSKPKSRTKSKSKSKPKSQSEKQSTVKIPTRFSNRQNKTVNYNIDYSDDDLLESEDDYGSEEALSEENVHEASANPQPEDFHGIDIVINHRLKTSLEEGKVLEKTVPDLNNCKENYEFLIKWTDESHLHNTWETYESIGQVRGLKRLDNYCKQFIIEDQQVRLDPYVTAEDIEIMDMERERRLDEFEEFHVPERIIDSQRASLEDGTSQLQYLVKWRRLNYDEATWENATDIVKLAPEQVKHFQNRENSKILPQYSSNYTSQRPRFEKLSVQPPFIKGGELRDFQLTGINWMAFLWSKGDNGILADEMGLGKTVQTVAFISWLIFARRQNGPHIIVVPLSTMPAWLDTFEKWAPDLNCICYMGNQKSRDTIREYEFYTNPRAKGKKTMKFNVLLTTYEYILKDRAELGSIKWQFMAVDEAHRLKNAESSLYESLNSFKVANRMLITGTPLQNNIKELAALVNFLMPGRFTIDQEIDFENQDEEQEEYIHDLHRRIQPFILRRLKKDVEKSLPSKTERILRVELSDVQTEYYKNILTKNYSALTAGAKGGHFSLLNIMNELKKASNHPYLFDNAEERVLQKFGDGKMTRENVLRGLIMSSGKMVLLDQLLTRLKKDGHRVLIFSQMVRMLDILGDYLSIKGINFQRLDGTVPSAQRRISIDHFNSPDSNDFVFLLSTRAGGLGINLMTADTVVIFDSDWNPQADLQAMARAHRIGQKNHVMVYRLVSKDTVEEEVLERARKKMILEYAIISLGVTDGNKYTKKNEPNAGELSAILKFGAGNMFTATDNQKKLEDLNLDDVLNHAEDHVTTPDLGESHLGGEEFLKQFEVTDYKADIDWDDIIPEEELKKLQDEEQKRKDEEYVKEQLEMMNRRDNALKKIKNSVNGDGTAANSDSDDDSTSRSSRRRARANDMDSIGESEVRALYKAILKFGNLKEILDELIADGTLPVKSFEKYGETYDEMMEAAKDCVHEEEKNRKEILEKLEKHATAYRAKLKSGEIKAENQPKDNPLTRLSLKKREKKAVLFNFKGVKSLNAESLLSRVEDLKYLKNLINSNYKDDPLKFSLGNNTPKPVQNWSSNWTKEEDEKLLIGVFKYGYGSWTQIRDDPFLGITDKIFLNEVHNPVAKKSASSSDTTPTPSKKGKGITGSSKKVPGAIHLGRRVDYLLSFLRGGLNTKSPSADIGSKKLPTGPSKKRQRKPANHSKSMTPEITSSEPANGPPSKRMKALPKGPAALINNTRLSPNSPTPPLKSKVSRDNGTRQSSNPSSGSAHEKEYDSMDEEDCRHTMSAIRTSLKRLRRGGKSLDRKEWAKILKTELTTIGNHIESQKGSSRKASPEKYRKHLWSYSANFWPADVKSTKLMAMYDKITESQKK

Row | SMILES | Percent Effect [1] [%] | Percent Effect [2] [%] | Percent Effect [3] [%] | Percent Effect [4] [%] | Percent Effect (Trypanosoma cruzi) [%] | Percent Effect [5] [%] | Percent Effect [6] [%] | Percent Effect (Homo sapiens) [%] | Percent Effect [7] [%] | Percent Effect [8] [%] | Percent Effect [9] [%]
1 | CNC(=O)c1cccc(NC(=O)CN2CCN(S(C)(=O)=O)CC2)c1 | -3.07 | 18.9 | -6.24 | 18.5 | 5.57 | 4.22 | 13.8 | 8.76 | 5.38 | 16.1 | -3.08
2 | CCn1ncnc1C(NC(=O)CC1CCN(C(C)C)CC1)C1CC1 (stereo unspecified) | -12.1 | -2.7 | -3.06 | -6.3 | -6.16 | -1.74 | 3.18 | -5.64 | -2.15 | 1.24 | -3.37
3 | CC(C)CN1CCC(NC(=O)c2ccc(F)cc2I)CC1 | -4.38 | 23.6 | -16 | 29.2 | 7.48 | 39.7 | 8.6 | -5.59 | 4.21 | 17.9 | -10.3
4 | CC(=O)N1CCN(C(=O)C2SCCc3sccc32)CC1 (stereo unspecified) | -7.67 | 0 | -1.92 | 7.24 | -2.15 | -0.833 | 2.11 | 6.62 | 3.96 | -1.22 | 0.658
5 | Cc1noc(C)c1-c1cnc(CC2CCN(C(=O)c3cc[nH]n3)C2)cn1 (stereo unspecified) | -0.461 | 9.46 | 11.7 | -4.31 | -2.37 | -2.09 | 7.02 | 3.9 | 8.6 | 14.3 | -9.57
6 | Cc1cc(C(=O)N2CCC(c3nccn3CCCN(C)C)CC2)no1 | 1.38 | 11 | -2.51 | 3.99 | 2.74 | 10.9 | 20.8 | 21.1 | 6.45 | 17.5 | -13.1
7 | CN(c1ccc(C(=O)NCCCN2CCOCC2)c(Cl)c1)S(C)(=O)=O | -5.85 | 5.2 | -0.453 | 13.2 | 4.23 | -13.8 | 7.16 | -1.2 | 5.38 | 11.1 | -6.36
8 | Cc1ccc(CN2CCn3cc(CN(C)Cc4ccco4)nc3C2)o1 | -4.77 | 15.6 | -9.82 | 2.5 | 7.2 | -9.68 | 16.2 | 7.34 | 4.23 | 11.5 | -10.4
9 | O=C(NCCCc1ccncc1)C1CCCN(Cc2ccco2)C1 (stereo unspecified) | -4.69 | 5.33 | 3.79 | -5.72 | -10.8 | 1.04 | 17.6 | 29.8 | -1.64 | 6.17 | -7.2
10 | O=C(Nc1ccccc1)c1nn(C2CCS(=O)(=O)C2)c2c1CCCC2 (stereo unspecified) | -4.15 | 5.26 | 5.68 | 0.438 | -1.07 | -2.37 | 10.3 | 8.39 | 1.06 | 10.4 | -4.11
11 | Cc1ccc(NC(=O)c2cc(S(=O)(=O)N3CCCCC3)c[nH]2)cc1F | -2.47 | 5.2 | 59.4 | -11.2 | -5.03 | 5.81 | 6.61 | 4.38 | 5.29 | -21.8 | -9.19
